TIM10 inh: growth inhibitors of isogenic TIM10 control yeast, primary screen, counter-screen for tim10-1 yeast inhibitor project, luminescence, uHTS; S. cerevisiae TIM10 strain growth, BacTiter-Glo luminescence, 24 h; inhibition, % at 10 µM; 330,000 tested, 1.4% active;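 active = inhibition of 40% or more at the single tested concentration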;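 also: wild-type TIM10 isogenic control strain grown at permissive 25 °C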
tim10-1 inh: growth inhibitors of tim10-1 mutant yeast, primary screen, luminescence, uHTS; S. cerevisiae tim10-1 ts strain growth, BacTiter-Glo, 24 h; inhibition, % at 20 µM; 330,000 tested, 2.2% active; AID 463190, 2010;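 active = inhibition of at least 40%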;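 also: mutant grown at 25 °C; 0% = DMSO wells with yeast and 100% = wells holding no yeast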
PfHsp90 yeast 2: growth inhibition of PfHsp90-expressing yeast, primary screen, antimalarial PfHsp90 inhibitor project, S. cerevisiae, BacTiter-Glo luminescence, single point, set 2 | inhibition, % at 9.4 µM | AID 504621, 2011 | BacTiter-Glo ATP, 48 h; yeast lacking PDR1 and PDR3 efflux regulators | 310,000 tested, 0.32% active;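 active = every replicate shows inhibition above about 80%, whatever the replicate mean, limit read from the data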;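 also: 0% = DMSO neutral controls and 100% = 20 µM radicicol positive controls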
tim23-1 inh: growth inhibitors of tim23-1 mutant yeast, primary screen, luminescence, uHTS; S. cerevisiae tim23-1 growth, BacTiter-Glo luminescence, 24 h; AID 463212, 2010; 330,000 tested, 1.3% active; inhibition, % at 20 µM;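 active = growth inhibition of the mutant yeast at or above 50%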;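 also: temperature-sensitive mutant grown at 25 °C; plate controls were DMSO-treated mutant yeast for no effect and medium wells lacking yeast for full effect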
NLRP3 yeast inh: NALP3 inflammasome inhibitors in reconstituted yeast, primary screen, luminescence, uHTS; inhibition, % at 10 µM; 330,000 tested, 0.39% active; AID 2825, 2010; Yeast reconstituted NLRP3/ASC/caspase-1, beta-gal luminescence, 24 h;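 active = inhibition of 50% or more; inactive = inhibition below 50%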;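 also: plate controls were induced DMSO wells for no effect and uninduced yeast grown without galactose for full effect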
tim10-1 confirm: growth inhibitors of tim10-1 mutant yeast, confirmation, single concentration, luminescence, S. cerevisiae; S. cerevisiae tim10-1 ts strain growth, BacTiter-Glo, 24 h; inhibition, % at 20 µM; 7,400 tested, 56% active; shares compounds with tim10-1 inh;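 active = inhibition of yeast growth at or above a set limit in either of two repeat tests at 20 µM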;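 also: tim10-1 mutant grown at permissive 25 °C to find synthetic lethal compounds; 0% = DMSO yeast wells and 100% = medium wells without yeast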
TIM10 conf: growth inhibitors of wild-type TIM10 yeast, confirmation, counter-screen for tim10-1 synthetic lethality project, single concentration, luminescence, S. cerevisiae; shares compounds with TIM10 inh; S. cerevisiae tim10 strain growth, BacTiter-Glo luminescence, 24 h; inhibition, % at 10 µM; 4,600 tested, 63% active; AID 463215, 2010;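 active = inhibition of yeast growth at or above a set limit in either of two replicates at 10 µM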;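 also: this counterscreen used the strain with wild-type TIM10; 0% = yeast with DMSO and 100% = medium wells lacking yeast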
tim23-1 confirm: tim23-1 mutant yeast growth inhibitors, confirmation, luminescence, single concentration; 4,400 tested, 83% active; inhibition, % at 20 µM; S. cerevisiae tim23-1 growth, BacTiter-Glo luminescence, 24 h; shares compounds with tim23-1 inh;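 active = inhibition above about 39% in either of two replicate wells at 20 µM, limit read from the data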;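 also: temperature-sensitive tim23-1 mutant grown at 25 °C; 0% = DMSO wells with yeast and 100% = medium wells without yeast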
* hit, by the source's call; / = no result given. In the library only some 3.7% were active in any assay of this set; here they are far more common.

SMILES	TIM10 inh	tim10-1 inh	PfHsp90 yeast 2	tim23-1 inh	NLRP3 yeast inh	tim10-1 confirm	TIM10 conf	tim23-1 confirm
Cc1oc2c(c1C(=O)c1ccccc1)C(=O)C(=O)c1ccccc1-2	51*	56*	/	68*	16	50*	53*	67*
CCN(CCCNC(=O)Cn1ncc2c([nH]c3ccc(C)cc32)c1=O)c1ccccc1	-9	-10	-36	-10	-4	/	/	/
CC(=O)Nc1ccc2nc(NC(=O)c3ccc([N+](=O)[O-])s3)sc2c1	-20	18	/	2	18	/	/	/
C[C@@H]1CN([C@H](C)CO)C(=O)c2cc(NC(=O)Nc3ccc4c(c3)OCO4)ccc2O[C@H]1CN(C)Cc1ccncc1	-1	-8	8	-2	13	/	/	/
CN(Cc1ccccc1)S(=O)(=O)c1ccc2c(c1)n(C)c(=O)c(=O)n2C	-9	-9	4	-22	11	/	/	/
CC(C)NC(=O)/C(C#N)=C/c1cccc(NC(=O)c2ccccc2Cl)c1	63*	70*	-2	78*	21	67*	1	67*
O=C1CC(c2ccc(O)c(O)c2)Oc2cc(O)cc(O)c21 (stereo unspecified)	-2	0	1	1	4	/	/	/
O=C1c2ccc(Oc3cccc([N+](=O)[O-])c3)cc2C(=O)N1c1ccccn1	62*	46*	-30	52*	3	54*	42*	65*
O=C(Sc1cccc2cccnc12)c1ccc(F)cc1	55*	76*	/	80*	43	67*	58*	71*
Cc1ccc(NC(=O)C2CCCC2)cc1S(=O)(=O)N1CCOCC1	12	8	8	16	13	/	/	/
COc1ccc(OC(C)C(=O)N(C)Cc2nc(-c3ccc(OC)cc3)no2)cc1 (stereo unspecified)	25	10	-17	18	7	/	/	/
COc1c2c(nc3occc13)C(CC=C(C)C)(OC)C(O)CC2 (stereo unspecified)	34	25	-4	22	7	/	/	/
C/C(=N\Nc1nc2c(s1)CCCC2)c1ccc(Cl)cc1	50*	61*	-4	58*	14	47*	24	63*
Cc1ccc(-c2nnc(N3CCN(C(=O)c4ccco4)CC3)c3ccccc23)cc1	53*	61*	13	70*	25	50*	-12	63*
Cc1ccc2cc3cc(C(=O)NCCCN4CCc5ccccc5C4)oc3nc2c1	64*	51*	-1	47	2	35*	5	/
Cc1ccc(-c2cc(C(=O)N3CCN(c4ccc(F)cc4)CC3)c3ccccc3n2)o1	27	44*	-45	51*	17	26	/	44*
CCOC(=O)c1sc(-c2ccc(C(F)(F)F)cc2)nc1O	27	46*	106*	74*	1	17	/	32
COc1ccc(/C=N\NC(=S)SCN2C(=O)C3CCC(C)(C2=O)C3(C)C)cc1 (stereo unspecified)	52*	49*	-41	52*	23	40*	-8	51*
COCC(C)NC(=O)CCS(=O)(=O)c1nc(-c2ccc(OC)cc2)cc(C(F)(F)F)n1 (stereo unspecified)	10	19	9	7	-4	/	/	/
COc1ccc(Oc2nc(C)nc3c2oc2ccccc23)cc1	21	17	10	19	42	/	/	/
COc1ccc(C(=O)n2cc(C(=O)c3cc(C)ccc3O)cn2)cc1OC	26	20	13	48	-9	/	/	/
CC(Oc1cccc(Br)c1)C(=O)NNC(=O)CCS(=O)(=O)c1ccccc1 (stereo unspecified)	6	7	4	7	7	/	/	/
CC(=O)O/N=C(/c1nonc1N)N1CCN(c2ccc([N+](=O)[O-])cc2Cl)CC1	75*	62*	14	63*	-7	67*	85*	75*
Cc1cccc(N=Cc2cc(Br)cc(Cl)c2O)c1	33	50*	-56	73*	12	16	/	84*
C/C(=N/Nc1nc(-c2ccccc2)cc(-c2ccc(F)cc2)n1)c1cccc(N)c1	52*	46*	-25	55*	3	44*	0	53*
SMILES	TIM10 inh	tim10-1 inh	PfHsp90 yeast 2	tim23-1 inh	NLRP3 yeast inh	tim10-1 confirm	TIM10 conf	tim23-1 confirm
Cc1ccc(C(=O)/C=C/c2cn(CN3CCN(C)CC3)c3ccccc23)cc1	60*	52*	-11	56*	33	38*	55*	-93
N/C(=N\OC(=O)c1ccncc1)c1cccc([N+](=O)[O-])c1	17	18	-26	13	5	/	/	/
CCN1c2ccccc2NC2C1C(C(C)=O)C(=O)N2c1ccc(Cl)cc1 (stereo unspecified)	52*	62*	-5	69*	26	53*	39*	50*
CCOc1ccc(S(=O)(=O)N(C)CC(=O)NC2CCCC2)cc1	5	6	21	17	8	/	/	/
Nc1ncnc2c1ncn2C1OC(COP(=O)(O)O)C(O)C1O (stereo unspecified)	73*	85*	97*	81*	21	84*	60*	88*
C=CCn1c(=O)/c(=C/c2ccc(Cl)cc2)s/c1=C(/C#N)c1nnc2n1CCCCC2	49*	57*	-12	63*	0	33*	44*	58*
C=C(C)C(=O)Nc1ccc2c(c1)OCCOCCOCCO2	14	13	-21	4	10	/	/	/
COc1ccc(-c2cc3nc(C)cc(N)n3n2)cc1	47*	62*	63	54*	14	44*	14	64*
O=C(c1coc(=O)c2ccccc12)N1CCN(Cc2ccccc2)CC1	-3	10	-26	12	0	/	/	/
O=C(NC(=S)NCCc1ccccc1)c1ccco1	48*	42*	-7	56*	-6	26	-15	48*
CC(SC1=NCCN1S(C)(=O)=O)c1ccccc1 (stereo unspecified)	4	-6	-2	0	1	/	/	/
CNC(C)C#Cc1ccc2c(=O)c3ccccc3oc2c1 (stereo unspecified)	26	54*	-5	58*	8	42*	/	53*
N/C(Cc1ccc([N+](=O)[O-])cc1)=N\OC(=O)CC1CCCCC1	86*	65*	8	79*	31	64*	92*	83*

Compound activity deposited in PubChem by several laboratories.
